# Test results from the supplement of paper PMC10681739.
# Target: T1, ETS1 (UniProt P14921)
# T1 sequence: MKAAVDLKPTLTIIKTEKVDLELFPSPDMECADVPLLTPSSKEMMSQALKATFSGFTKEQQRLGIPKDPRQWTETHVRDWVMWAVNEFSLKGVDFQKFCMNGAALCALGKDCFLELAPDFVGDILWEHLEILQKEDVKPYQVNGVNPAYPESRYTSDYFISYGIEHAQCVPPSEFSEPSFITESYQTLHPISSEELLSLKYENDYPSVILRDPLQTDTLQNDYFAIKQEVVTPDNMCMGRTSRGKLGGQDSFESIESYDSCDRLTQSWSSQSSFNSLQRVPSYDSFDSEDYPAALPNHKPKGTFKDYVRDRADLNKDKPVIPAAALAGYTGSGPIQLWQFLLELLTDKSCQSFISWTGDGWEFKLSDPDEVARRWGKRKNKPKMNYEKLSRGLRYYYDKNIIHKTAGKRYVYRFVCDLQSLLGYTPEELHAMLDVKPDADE
# Assay: ETS1 binding intensity (PBM fluorescence) in presence of RUNX1, normalised to ETS1-only experiment (arbitrary fluorescence units); higher = stronger binding
# Conditions: ETS1 concentration 1 nM; RUNX1 concentration 25 nM
# 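Throughout, for RUNX1 binding intensity (PBM fluorescence) in presence of ETS1, normalised to RUNX1-only experiment: Full-length recombinant human ETS1 or RUNX1 bound to double-stranded 36-bp genomic probes on microarrays, detected by protein-specific primary antibody and Alexa488 secondary, spot fluorescence as median of four replicate spots.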
row,Sequence,ETS1 binding intensity
1,ACCACCCACTTCCCGCGCAGTTCCAAACCGCGACCA,795
2,CCCAGCCGAGGGAGGAAGCCTGCGGTCACTGCCATC,2740
3,AAAGCAAAGTCAAGAGGATGTGGTGACCAATTCTGC,2860
4,TCAGAACCAGGAAACTGAAGGCGGTTACTCCACATA,663
5,CTGCTGGCGTTCCCGGATGTGCGGTGGCGGTGCTAC,9340
6,CTCGTGCGTCACTTCCGCCCCGCAGACCCGCCCACT,2940
7,AAAGAGGAAATCACATACCCGAAAACCACATGCACA,1050
8,GGCTCGGCAAACATCCGGCTCCGCGGTGGAACGGGA,1910
9,CATTTACAGAAAAGGAAACCGCAAGTTTGAGCAAGT,2150
10,ACCATATCCTGAGAATGAACCATGTGGTGGATGCAC,487
11,GATGGGCGAGTCAGGAAACCACAGCTCTGAGGGTGG,1190
12,GGTCCGGAAACGATTCTGGACCTGCGGGTATATCCA,1350
13,TTGTGCTTCCTGCTCATGAGATTGCTAGCGGTTACT,707
14,GCCATCCAGGAAGTACAGACTCCCTGACCGCACTGA,5400
15,CCCGACTTCCGCCGCTGGTGGCCACCCGCAGGTAGT,1050
16,GTGAATGAGGGGGAAGGAAGTGGTTTGGAAAAATAC,2790
17,AGCTTGCGCAGGAAGTCTGCGGCAGGAGGGCGTCCT,2760
18,GTTGTCTTGCCCAAAGGAAGTGGTTACTAGACCAGA,4870
19,GTCTTTCACTCCACTTCCGCCCCCACAAAACATACA,3620
20,ACTCCCTAGAGCAGGAAGCCTGTGGTTTGTAATTGG,7950

row,Sequence,ETS1 binding intensity
1,CTCCGCCAGCCACCGGAACTGCGGCCCAGCAAAAAG,2320
2,AACTTAGCTTCCGGGAAGAAGGCGAGCGGTGGGAGG,724
3,AACAACTGACCGGACAGAACACAGCCACAAAACACG,544
4,AACAGTCACATCCGGGGCCGAGAGGAACCGCGAACG,2080
5,TCTGGGACAGGAAAGACTTGTGGTTACTGCTGTTGA,4470
6,AAACTACTTTCCTTCCTACCAAAACCACACTAAAGA,844
7,ACTCCTCCCGCTTCCGCTGCCGCAGCCGGTCGTAAC,1680
8,TTAACCAGACATTTCCTGTGGTCTAAGGTGACCCCA,1090
9,GAAACCGGAAGCGGCGGCTGTCCGCGGTGCCGGCTG,6810
10,TGTCGGGCGGATGTGTACCGGCGGTAATATAGTAAG,2270
11,GCGCAAGGATCCGGTTTGTTGTGGTGTGGGGAGGGG,503
12,GGACCGGAAGTTAAGGCGTTCGCGGCGTGTGGTAAG,11800
13,TTGGAAACAGACAGGAAGCCACAGGCAGTAAACATT,3670
14,GTAAATAAAGAGGAAGTCCCTATGCGGGGGATGGGG,2060
15,TCGTGAAAAAGGAAGTGGATAAAGTGGTTACGGCAA,3260
16,TACTACTTACCAGCAGGATGTGGTCCCTGCCCACTG,7040
17,AGAAAAGGAAATGGTGGGCTGCACACCACAGCTCAC,461
18,AGCTGAAGGGCAGGATGTGGTTTCAGCATTCGGTGA,16400
19,GCTGATAAAACAGGATGTGGTAAAGAAGCCGGCCAA,18000
20,GCTCAAGTACCGGAAAGGCCCGCAGAAAGAAGGGCA,1270

# Target: RUNX1 (UniProt Q01196)
# Assay: RUNX1 binding intensity (PBM fluorescence) in presence of ETS1, normalised to RUNX1-only experiment (arbitrary fluorescence units); higher = stronger binding
# Conditions: RUNX1 concentration 2 nM; ETS1 concentration 25 nM
# Protocol: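 Cooperative gcPBM on 36-bp genomic probes with neighbouring ETS1 and RUNX1 sites. Recombinant human RUNX1 (2 nM) was incubated alone or with ETS1 (25 nM) and detected with anti-RUNX1 antibody plus Alexa488 secondary. Values are medians over 4 replicate spots; the RUNX1+ETS1 data were normalised to the RUNX1-only data. The probes sit in constant array flanks that are not printed.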
# Chain of RUNX1 (Q01196 whole entry): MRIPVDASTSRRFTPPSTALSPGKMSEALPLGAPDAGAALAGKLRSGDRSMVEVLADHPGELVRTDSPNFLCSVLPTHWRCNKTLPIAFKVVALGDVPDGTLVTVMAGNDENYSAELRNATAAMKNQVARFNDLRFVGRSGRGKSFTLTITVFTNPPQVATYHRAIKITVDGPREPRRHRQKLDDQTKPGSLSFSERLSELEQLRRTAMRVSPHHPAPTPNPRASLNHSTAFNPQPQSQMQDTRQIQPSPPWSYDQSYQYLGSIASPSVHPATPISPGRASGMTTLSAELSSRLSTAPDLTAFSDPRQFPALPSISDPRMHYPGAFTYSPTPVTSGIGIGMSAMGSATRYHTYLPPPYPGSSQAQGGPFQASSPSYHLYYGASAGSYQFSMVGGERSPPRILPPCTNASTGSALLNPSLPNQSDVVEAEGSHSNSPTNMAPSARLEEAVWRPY
row,Sequence,RUNX1 binding intensity
1,ACCACCCACTTCCCGCGCAGTTCCAAACCGCGACCA,5270
2,CCCAGCCGAGGGAGGAAGCCTGCGGTCACTGCCATC,3190
3,AAAGCAAAGTCAAGAGGATGTGGTGACCAATTCTGC,855
4,TCAGAACCAGGAAACTGAAGGCGGTTACTCCACATA,875
5,CTGCTGGCGTTCCCGGATGTGCGGTGGCGGTGCTAC,1570
6,CTCGTGCGTCACTTCCGCCCCGCAGACCCGCCCACT,2420
7,AAAGAGGAAATCACATACCCGAAAACCACATGCACA,1200
8,GGCTCGGCAAACATCCGGCTCCGCGGTGGAACGGGA,1580
9,CATTTACAGAAAAGGAAACCGCAAGTTTGAGCAAGT,30700
10,ACCATATCCTGAGAATGAACCATGTGGTGGATGCAC,1270
11,GATGGGCGAGTCAGGAAACCACAGCTCTGAGGGTGG,1300
12,GGTCCGGAAACGATTCTGGACCTGCGGGTATATCCA,1070
13,TTGTGCTTCCTGCTCATGAGATTGCTAGCGGTTACT,1190
14,GCCATCCAGGAAGTACAGACTCCCTGACCGCACTGA,2110
15,CCCGACTTCCGCCGCTGGTGGCCACCCGCAGGTAGT,2050
16,GTGAATGAGGGGGAAGGAAGTGGTTTGGAAAAATAC,962
17,AGCTTGCGCAGGAAGTCTGCGGCAGGAGGGCGTCCT,908
18,GTTGTCTTGCCCAAAGGAAGTGGTTACTAGACCAGA,1490
19,GTCTTTCACTCCACTTCCGCCCCCACAAAACATACA,6600
20,ACTCCCTAGAGCAGGAAGCCTGTGGTTTGTAATTGG,1480

row,Sequence,RUNX1 binding intensity
1,CTCCGCCAGCCACCGGAACTGCGGCCCAGCAAAAAG,949
2,AACTTAGCTTCCGGGAAGAAGGCGAGCGGTGGGAGG,1400
3,AACAACTGACCGGACAGAACACAGCCACAAAACACG,928
4,AACAGTCACATCCGGGGCCGAGAGGAACCGCGAACG,1740
5,TCTGGGACAGGAAAGACTTGTGGTTACTGCTGTTGA,3160
6,AAACTACTTTCCTTCCTACCAAAACCACACTAAAGA,1920
7,ACTCCTCCCGCTTCCGCTGCCGCAGCCGGTCGTAAC,3470
8,TTAACCAGACATTTCCTGTGGTCTAAGGTGACCCCA,2710
9,GAAACCGGAAGCGGCGGCTGTCCGCGGTGCCGGCTG,1550
10,TGTCGGGCGGATGTGTACCGGCGGTAATATAGTAAG,1220
11,GCGCAAGGATCCGGTTTGTTGTGGTGTGGGGAGGGG,1070
12,GGACCGGAAGTTAAGGCGTTCGCGGCGTGTGGTAAG,1560
13,TTGGAAACAGACAGGAAGCCACAGGCAGTAAACATT,978
14,GTAAATAAAGAGGAAGTCCCTATGCGGGGGATGGGG,884
15,TCGTGAAAAAGGAAGTGGATAAAGTGGTTACGGCAA,1460
16,TACTACTTACCAGCAGGATGTGGTCCCTGCCCACTG,1250
17,AGAAAAGGAAATGGTGGGCTGCACACCACAGCTCAC,1130
18,AGCTGAAGGGCAGGATGTGGTTTCAGCATTCGGTGA,5290
19,GCTGATAAAACAGGATGTGGTAAAGAAGCCGGCCAA,8590
20,GCTCAAGTACCGGAAAGGCCCGCAGAAAGAAGGGCA,1060
